Data as given in PubChem BioAssay AID630 (Emory University Molecular Libraries Screening Center, 2007).
Out of some 88,000 compounds screened, about 260 (0.3%) were called active. The full list was thinned out, with actives kept by preference. A number with no mark means an inactive call.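 Rule for the calls: active = compounds that reduce the energy-transfer binding signal between the protein and its labelled peptide by more than half; inactive = the rest.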

Target: Mothers against decapentaplegic homolog 3 (Homo sapiens) (UniProt P84022)
Sequence (P84022 whole entry, looked up): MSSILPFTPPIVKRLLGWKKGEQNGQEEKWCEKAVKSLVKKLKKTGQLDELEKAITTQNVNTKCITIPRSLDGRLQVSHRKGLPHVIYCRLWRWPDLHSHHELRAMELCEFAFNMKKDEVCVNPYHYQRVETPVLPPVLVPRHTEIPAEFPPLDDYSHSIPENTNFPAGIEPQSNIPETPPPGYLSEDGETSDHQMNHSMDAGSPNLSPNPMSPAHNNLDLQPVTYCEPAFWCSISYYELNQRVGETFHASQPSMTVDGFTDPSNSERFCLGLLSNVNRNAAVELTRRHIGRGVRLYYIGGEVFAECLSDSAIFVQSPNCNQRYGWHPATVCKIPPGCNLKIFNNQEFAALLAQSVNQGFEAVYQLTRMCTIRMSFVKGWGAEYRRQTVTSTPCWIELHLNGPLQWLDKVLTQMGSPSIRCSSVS
Assay: Smad3/FoxH1 peptide binding inhibitors, primary screen, biochemical, TR-FRET (AID 630);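 note: 0% = Smad3 plus labelled peptide maximal FRET and 100% = peptide-only background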
Conditions: TR-FRET Smad3/Dy647-FoxH1 peptide binding, europium anti-His; at 25 µM; hits give high values

SMILES | inhibition
O=C1C[C@@H]2OCC=C3CN4CC[C@]56c7ccccc7N1[C@H]5[C@H]2[C@H]3C[C@H]46 (tested in a mixture with another compound) | -5.82%
c1cc2c(cc1CCNC1CCCCCC1)OCO2 | -10.4%
CC[C@@](O)(C(=O)O)c1cc2n(c(=O)c1CO)Cc1cc3ccccc3nc1-2 | -1.51%
C=C[C@@H]1CN2CC[C@H]1C[C@@H]2[C@H](O)c1ccnc2ccccc12 | -9.04%
Cc1ccc(S(=O)(=O)O[C@H]2CN3CCC2CC3)cc1 | 67.3% (active)
